# Laboratory results published in PubChem BioAssay (Tox21).
# Results filed as inconclusive are left out. A call without a number means that no potency is given here. Active and inactive are the calls of the source. The call rests on the fitted dose curve; in most records, active means well fitted inhibition curve with a large enough effect in the repeat runs; inconclusive means weak or mixed curves; inactive means no such curve, though single readings can be large or run the other way.
# Molecular target: Cytochrome P450 3A4 (Homo sapiens) (UniProt P08684)
# Experiment: Cytochrome P450 Family 3 Subfamily A Member 4 (CYP3A4) small molecule antagonists: luciferase reporter qHTS assay (AID 1671201); further: nearly all actives have a fitted effect of over 50% in size
# Conditions: P450-Glo CYP3A4 enzyme, luciferin luminescence, 1 h; series mostly up to 115 µM; activity change, negative = inhibition: at the top concentration
# Outline: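 Proluciferin-to-luciferin conversion by CYP3A4, NADPH-regenerated, 1 h RT; luminescence read as RLU. Ketoconazole as control.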
# Potency means the concentration at half of the fitted maximal effect.
# Chain of Cytochrome P450 3A4 (Homo sapiens) (P08684 whole entry, looked up): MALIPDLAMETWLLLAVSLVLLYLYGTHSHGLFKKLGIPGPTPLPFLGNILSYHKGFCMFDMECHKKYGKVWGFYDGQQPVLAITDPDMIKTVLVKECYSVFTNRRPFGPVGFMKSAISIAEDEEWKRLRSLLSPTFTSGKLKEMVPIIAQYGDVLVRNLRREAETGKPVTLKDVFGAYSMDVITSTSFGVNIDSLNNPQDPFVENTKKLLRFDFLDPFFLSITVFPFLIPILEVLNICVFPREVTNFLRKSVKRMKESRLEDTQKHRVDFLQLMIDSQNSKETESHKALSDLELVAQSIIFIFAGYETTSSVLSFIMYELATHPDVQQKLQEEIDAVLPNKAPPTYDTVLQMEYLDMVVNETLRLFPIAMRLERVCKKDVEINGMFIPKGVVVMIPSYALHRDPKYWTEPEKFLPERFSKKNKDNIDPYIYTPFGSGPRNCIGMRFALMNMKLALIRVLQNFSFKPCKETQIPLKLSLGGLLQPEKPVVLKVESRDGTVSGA
Compound,Potency,"activity change, negative = inhibition"
Cc1cccc(C)c1O,inactive,
N[C@@H](Cc1c[nH]c2ccccc12)C(=O)O,inactive,
CC(=O)/C=C/C1=C(C)CCCC1(C)C,35.6 µM (active),
CC(C)(C)NCC(O)c1ccc(O)c(CO)c1 (stereo not given),inactive,
CCCCCCCC(=O)OCC(O)CO (stereo not given),inactive,
C[C@]12C[C@H](O)[C@H]3[C@@H](CCC4=CC(=O)CC[C@@]43C)[C@@H]1CC[C@@H]2C(=O)CO,,7.83% [at 52.9 µM] (inactive)
CC1=NN(c2ccccc2)C(=O)C1,inactive,
C1CNCCN1,inactive,
C=CC(=O)NC(C)(C)CS(=O)(=O)O,inactive,
CC(C)CC(C)CC(O)CC(C)C (stereo not given),inactive,
CC(C)Cc1ccc(C(C)C(=O)O)cc1 (stereo not given),inactive,
CN(C)Cc1cc(CN(C)C)c(O)c(CN(C)C)c1,,-7.57% (inactive)
CCCCC/C(C=O)=C\c1ccccc1,inactive,
C=C(C)C(N)=O,inactive,
NC(=O)c1ccc([N+](=O)[O-])cc1Cl,inactive,
Cc1c(N(C)CS(=O)(=O)O)c(=O)n(-c2ccccc2)n1C,inactive,
NC(N)=NC(N)=NCCc1ccccc1,inactive,
CC(=O)c1ccc(S(=O)(=O)NC(=O)NC2CCCCC2)cc1,inactive,
OCCCc1ccccc1,inactive,
CCn1cc(C(=O)O)c(=O)c2ccc(C)nc21,inactive,
